Results from PubChem BioAssay (Tox21).
Inconclusive results are not listed. Calls of active or inactive are those of the source. Unless noted, calls come from the whole dose curve; as a rule, active = well fitted curve in the direction sought with a large enough effect in the repeat runs; inconclusive = weak or mixed curves; inactive = no such curve, though single readings can be large; an effect the other way counts as inactive or inconclusive.

What was measured:
[1] = qHTS assay to identify aromatase inhibitors - cell viability counter screen (AID 743084);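 note: cells stimulated with testosterone during compound exposure; nearly all actives have a fitted effect of over 55% in size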
[2] = biological target: Aryl hydrocarbon receptor (Homo sapiens) (UniProt P35869); experiment: qHTS assay to identify small molecule that activate the aryl hydrocarbon receptor (AhR) signaling pathway (AID 743085);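 note: HG2L7.5c1 human HepG2 liver cells with stably integrated DRE-driven firefly reporter; series mostly up to about 70 µM; nearly all actives have a fitted effect of over 15% in size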
Aryl hydrocarbon receptor (Homo sapiens), sequence (P35869 whole entry, looked up): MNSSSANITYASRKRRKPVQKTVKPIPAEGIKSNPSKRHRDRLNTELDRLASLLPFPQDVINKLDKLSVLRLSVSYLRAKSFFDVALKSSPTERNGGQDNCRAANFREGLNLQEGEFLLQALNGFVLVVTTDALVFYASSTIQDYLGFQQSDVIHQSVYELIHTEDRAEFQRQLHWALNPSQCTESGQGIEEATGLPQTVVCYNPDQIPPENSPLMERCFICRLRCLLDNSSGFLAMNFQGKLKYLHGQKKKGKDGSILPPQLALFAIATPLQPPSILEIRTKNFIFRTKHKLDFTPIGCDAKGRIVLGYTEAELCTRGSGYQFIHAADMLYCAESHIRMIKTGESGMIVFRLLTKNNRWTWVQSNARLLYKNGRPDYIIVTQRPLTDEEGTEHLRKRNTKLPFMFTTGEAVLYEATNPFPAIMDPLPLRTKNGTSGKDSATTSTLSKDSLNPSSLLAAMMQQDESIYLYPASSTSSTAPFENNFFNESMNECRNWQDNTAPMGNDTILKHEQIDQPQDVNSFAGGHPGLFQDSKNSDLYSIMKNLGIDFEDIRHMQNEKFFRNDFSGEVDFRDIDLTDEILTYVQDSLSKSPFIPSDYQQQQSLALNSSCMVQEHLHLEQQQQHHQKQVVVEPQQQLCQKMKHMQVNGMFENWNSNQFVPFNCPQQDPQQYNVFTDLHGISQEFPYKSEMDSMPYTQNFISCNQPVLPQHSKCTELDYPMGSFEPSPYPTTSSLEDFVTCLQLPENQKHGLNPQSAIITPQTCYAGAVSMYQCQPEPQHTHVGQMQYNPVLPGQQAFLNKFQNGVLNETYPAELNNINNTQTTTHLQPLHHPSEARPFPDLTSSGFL
Summary of the method: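 Luminescence read-out: ONE-Glo reagent, 30 min at room temperature, in HG2L7.5c1 HepG2 reporter cells treated 24 h at 37C. Viability was measured beforehand by CellTiter-Fluor fluorescence after 30 min at 37C.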

[3] = qHTS assay to identify small molecule that activate the aryl hydrocarbon receptor (AhR) signaling pathway - cell viability counter screen (AID 743086);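 note: HepG2 liver cells carrying the AhR DRE luciferase reporter; series mostly up to about 70 µM; nearly all actives have a fitted effect of over 45% in size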
Summary of the method: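 HepG2-AhR-luc (HG2L7.5c1) cells, 4000/well, were preincubated 5 h at 37C, exposed to compound in qHTS format for 24 hr at 37C, then given CellTiter-Fluor for 30 min; viability was read as fluorescence in the reporter wells.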

[4] = qHTS assay to identify small molecule antagonists of the peroxisome proliferator-activated receptor gamma (PPARg) signaling pathway - cell viability counter screen (AID 743194); note: nearly all actives have a fitted effect of over 55% in size
Summary of the method: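 PPARg-UAS-bla HEK293H cells were plated, rested 5 h at 37 C, then treated with compounds plus rosiglitazone (50 nM final) for 17 h at 37 C; viability was then read by CellTiter-Glo luminescence after 30 min at room temperature.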

[5] = qHTS assay for small molecule agonists of the antioxidant response element (ARE) signaling pathway (AID 743202; active = well fitted activation curve with a large enough effect in the signal ratio in the repeat runs, not every such curve was filed as active; the % refers to the signal ratio)
Summary of the method: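 Read-out: LiveBLAzer B/G FRET substrate fluorescence after 2 h at room temperature, following 16 h compound treatment at 37 C of HepG2 cells carrying an ARE-driven beta-lactamase reporter.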

[6] = qHTS assay for small molecule agonists of the antioxidant response element (ARE) signaling pathway - cell viability counter screen (AID 743203; calls by dose curve; note: nearly all actives have a fitted effect of over 55% in size)
Summary of the method: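 Seeded at 2,000 cells/well, ARE-bla HepG2 cells were incubated 5 hrs before compound addition. After 16 hrs of treatment at 37C with 5% CO2, CellTiter-Glo reagent was added and luminescence read 30 min later.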

[7] = qHTS assay for small molecule activators of the heat shock response signaling pathway - cell viability counter screen (AID 743209); note: nearly all actives have a fitted effect of over 50% in size
Summary of the method: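 First, HSE-bla HeLa cells were seeded at 1500 cells/well and kept overnight at 37 C. Next, compounds were pinned in and incubated 5 h. After the FRET substrate step, CellTiter-Glo was added and luminescence read 30 min later.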

[8] = qHTS assay for small molecule activators of the heat shock response signaling pathway (AID 743210; active = well fitted activation curve with a large enough effect in the signal ratio in the repeat runs, with a control signal flat, not every such curve was filed as active; the % refers to the signal ratio; note: series mostly up to about 63 µM)
Summary of the method: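 HSE-bla HeLa cells (beta-lactamase reporter under heat shock response elements) were exposed to compounds for 5 h at 37 C, then loaded with LiveBLAzer B/G FRET substrate for 2.5 h at room temperature before fluorescence reading.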

[9] = biological target: Peroxisome proliferator-activated receptor gamma (Homo sapiens) (UniProt P37231); experiment: qHTS assay to identify small molecule agonists of the peroxisome proliferator-activated receptor gamma (PPARg) signaling pathway (AID 743094; active = well fitted activation curve with a large enough effect in the signal ratio in the repeat runs, not every such curve was filed as active; the % refers to the signal ratio)
Peroxisome proliferator-activated receptor gamma (Homo sapiens), sequence (P37231 whole entry, looked up): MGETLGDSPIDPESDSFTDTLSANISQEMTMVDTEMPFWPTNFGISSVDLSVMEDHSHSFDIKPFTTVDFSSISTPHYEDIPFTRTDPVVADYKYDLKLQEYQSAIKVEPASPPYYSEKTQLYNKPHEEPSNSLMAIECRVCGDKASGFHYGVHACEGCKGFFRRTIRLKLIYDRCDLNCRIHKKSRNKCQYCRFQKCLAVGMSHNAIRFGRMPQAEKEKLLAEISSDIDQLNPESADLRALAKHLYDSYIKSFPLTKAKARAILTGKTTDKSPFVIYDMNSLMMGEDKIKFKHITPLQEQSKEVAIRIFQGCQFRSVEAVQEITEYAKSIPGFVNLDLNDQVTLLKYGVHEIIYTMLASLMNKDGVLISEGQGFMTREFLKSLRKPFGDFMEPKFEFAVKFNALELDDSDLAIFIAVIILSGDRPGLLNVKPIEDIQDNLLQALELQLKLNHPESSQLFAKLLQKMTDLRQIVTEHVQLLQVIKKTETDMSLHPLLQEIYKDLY
Summary of the method: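 Quantitative HTS agonist mode: stable HEK293H line with UAS-beta-lactamase reporter under PPARg control, 17 h compound exposure at 37C, fluorescence after 1 h FRET substrate loading at room temperature.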

[10] = biological target: Peroxisome proliferator-activated receptor gamma (Homo sapiens) (UniProt P37231); experiment: qHTS assay to identify small molecule antagonists of the peroxisome proliferator-activated receptor gamma (PPARg) signaling pathway (AID 743191; calls by dose curve; note: series mostly up to about 63 µM; nearly all actives have a fitted effect of over 30% in size)
Summary of the method: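 GeneBLAzer PPARg UAS-bla HEK293H cells carrying a UAS-driven beta-lactamase reporter were plated at 3000 cells/well, preincubated 5 h at 37C, then given compound for 17 h at 37C; LiveBLAzer B/G FRET substrate was read after 1 h at room temperature.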

Measured: Potency

C1CCOC1
not listed: [9] | [10]
inactive: all other assays above

CC(=O)N[C@@H](CC(C)C)C(=O)O
not listed: [3]
inactive: all other assays above

FC(F)(F)C(Cl)(Cl)Cl
not listed: [2]
inactive: all other assays above

O=c1[nH]c(=O)n([C@H]2C[C@H](O)[C@@H](CO)O2)cc1C(F)(F)F
inactive: [1] | [2] | [6] | [7]

O=C(Cl)c1cccc([N+](=O)[O-])c1
not listed: [2] | [4]
inactive: all other assays above

CN1CCC[C@@H]1Cc1c[nH]c2ccc(CCS(=O)(=O)c3ccccc3)cc12
inactive: [1] | [2] | [5] | [7] | [8]

CCCCNc1ccc(C(=O)OCCN(CC)CC)cc1
not listed: [2] | [5]
inactive: all other assays above
